# Source: ChEMBL document CHEMBL3433997, “St. Jude Leishmania screening dataset” (2016)
# Values joined by “and” are separate entries in the source; they are usually repeats but may differ in a detail not shown here. Identical values can stand only once.
# Assays:
# Type in all cases: functional
# [1] = target: Solute carrier family 2, facilitated glucose transporter member 1 (Homo sapiens) (UniProt P11166); experiment: ST_JUDE_LEISH: Cytotoxicity at 2uM final concentration against transgenic Leishmania Mexicana promastigotes LmGLUT1 that are glucose transport deficient and complemented with the human glucose transporter GLUT1. Activity is measured by DNA content using SYBR green in vitro
# [2] = target: Hexose transporter 1 (Plasmodium falciparum) (UniProt O97467); experiment: ST_JUDE_LEISH: Cytotoxicity at 2uM final concentration against transgenic Leishmania Mexicana promastigotes LmPfHT that are glucose transport deficient and complemented with the Plasmodium falciparum hexose transporter. Activity is measured by DNA content using SYBR green in vitro
# [3] = target: Glucose transporter (Leishmania mexicana) (UniProt O61059); experiment: ST_JUDE_LEISH: Cytotoxicity at 2uM final concentration against transgenic Leishmania Mexicana promastigotes LmGT2 that are glucose transport deficient and complemented with the L. Mexicana glucose transporter 2. Activity is measured by DNA content using SYBR green in vitro
# Sequence of Solute carrier family 2, facilitated glucose transporter member 1 (Homo sapiens) (P11166 whole entry): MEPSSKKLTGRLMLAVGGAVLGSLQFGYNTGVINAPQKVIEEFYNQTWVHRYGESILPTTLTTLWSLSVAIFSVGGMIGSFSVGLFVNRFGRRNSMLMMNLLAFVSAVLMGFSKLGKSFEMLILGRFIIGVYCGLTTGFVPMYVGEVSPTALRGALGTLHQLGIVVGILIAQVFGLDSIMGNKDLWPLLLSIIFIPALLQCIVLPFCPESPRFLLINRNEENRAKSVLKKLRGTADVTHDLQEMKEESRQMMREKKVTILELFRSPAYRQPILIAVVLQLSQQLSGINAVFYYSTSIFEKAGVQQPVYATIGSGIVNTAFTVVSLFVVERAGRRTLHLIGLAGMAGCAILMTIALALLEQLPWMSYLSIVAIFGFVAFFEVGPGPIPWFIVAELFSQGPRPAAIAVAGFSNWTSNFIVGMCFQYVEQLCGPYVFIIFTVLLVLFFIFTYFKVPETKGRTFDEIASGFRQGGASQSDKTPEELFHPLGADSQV
SMILES,inhibition [1],inhibition [2],inhibition [3]
Cc1cc(N(C)CCN(C)C)nc(Nc2ccc(Br)cc2)n1,-0.17%,3.61%,2.53%
CCOc1cc(Cc2cnc(N)nc2N)cc(OCC)c1O,1.1%,1.86%,-1.21%
COc1ccccc1N(C)CCNc1cc(C)nc(Nc2ccc(C)cc2)n1,8.84%,7.28%,1.83%
CC(C)Oc1cc2c(cc1NS(=O)(=O)c1ccc(-c3ccc(Cl)cc3)cc1F)CCN(C)CC2,1.27%,0.75%,-0.15%
COc1ccc2[nH]ccc(=NN=Cc3ccc(F)cc3)c2c1,2.33%,-0.63%,-0.34%
CN1CCN(c2ccc(CNc3ccc4ncc(-c5cccc(OC(F)(F)F)c5)n4n3)cc2)CC1,-2.82%,-3.7%,-2.5%
Oc1cccc(CCNCCCCCCNCCc2ccc(Cl)cc2)c1,2.27%,2.44%,2.3%
CCCCCNc1nc2nc(N)nc(N)c2nc1-c1ccccc1,7.52%,9.23%,0.23%
CCC(C)C#Cc1c(C)nc(N)nc1N (centres undefined),0.18%,0.61%,0.17%
Clc1cc(Cl)c2c(c1)C(NCCCNc1nc3ccccc3[nH]1)CCO2 (centres undefined),18.5%,43.3%,28.1%
CN(CCNCc1ccc(-c2cccc(-c3nc4ccccc4[nH]3)c2)cc1)S(C)(=O)=O,0.68%,0.26%,1.73%
CN(C)CCCOc1ccc(CNCc2cccc(Oc3ccc(Cl)cc3)c2)cc1,6.24%,2.32%,3.82%
Cc1n[nH]c2cc(Nc3nccc(Nc4ccc(Oc5ccccc5)cc4)n3)ccc12,11.3%,7.61%,6.15%
Cc1nc(-c2ccc(-c3ccc(C(=O)Nc4ccc(-n5ccnc5)c(N5CCN(C)CC5)c4)cc3)c(C)c2)no1,2.82%,2.86%,0.79%
NOCCCOc1ccc(Cl)cc1,4.86%,3.73%,3.9%
CC(C)(C)c1ccc(N2C(N)=NC(N)=NC2(C)C)cc1,-0.57%,0.01%,1.34%
CC[C@@H]([C@@H](CC(C)C)C(=O)N[C@@H](CCCCNC(=O)OCc1ccccc1)C(=O)Nc1ccccn1)N(O)C=O,4.89%,4.71%,3.88%
Cn1c2ccccc2c2c3ccccc3c(CNC(CO)(CO)CO)cc21,13.8%,12.7%,6.67%
COc1cc(Br)c(NC(=O)Nc2ccc(C(F)(F)F)c(O[C@@H]3CCN(C)C3)c2)cc1OC,2.53%,2.26%,1.55%
Cc1nc2c(c(C)nn2C(C)(C)C)c(C)c1CCC(=O)Nc1ccc(CN2CCCC2)cc1,9.93%,6.16%,5.29%
CCN(CC)CCCC(C)Nc1c2ccccc2nc2c1ccc1ccccc12 (centres undefined),7.99%,3.26%,7.76%
O=C(Nc1cccc(C(F)(F)F)c1)Nc1nc2ccc([N+](=O)[O-])cc2s1,4.59%,4.44%,0.91%
Cc1[nH]c2cc(F)ccc2c(=O)c1Cc1ccc(Cl)cc1.Cc1[nH]c2cccc(F)c2c(=O)c1Cc1ccc(Cl)cc1,23.5% and 29.2%,37.3% and 55.7%,14.3% and 15%
CCn1cc(CN2C(=O)C(c3ccccc3)(c3ccccc3)N=C2N)cn1,1.83%,2%,-1.54%
O=C1c2cc(I)ccc2SC1c1ccccc1 (centres undefined),1.22%,0.48%,0.13%

SMILES,inhibition [1],inhibition [2],inhibition [3]
N=C(N)Nc1nc(-c2cccc(NC(=O)NCc3ccc(OC(F)(F)F)cc3)c2)cs1,1.51%,0.95%,0.07%
Cc1[nH]c2ccccc2c1C(=O)C(C)Sc1nnc(-c2ccccc2F)o1 (centres undefined),2.5%,1.95%,3.81%
N#Cc1ccc2c(c1)CCN(CCC1CCC(NC(=O)c3cccc(-c4ccc(F)cc4)c3)CC1)CC2 (centres undefined),5.14%,2.32%,5.8%
CSc1ccc(CN2CCC(NC(=O)c3ccc(-c4ccc(N(C)C)cc4)s3)CC2)cc1,1.5%,0.28%,2.99%
Cc1cccc2nc(-c3ccc(-c4cccc(CNCc5cccc(N)c5)c4)cc3)[nH]c12,2.44%,2.16%,-1.02%
c1cncc(Oc2ccc(Nc3ccnc4cc(-c5cccc(CN6CCOCC6)c5)ccc34)cc2)c1,-1.93%,-1.33%,-1.76%
COc1cc(NC(=O)Nc2cc(C)nc3ccccc23)cc(OC)c1,0.54%,0.94%,2.05%
CCNc1cc(C(=O)N[C@@H](Cc2ccccc2)[C@H](O)CNCc2cc(OC)cc(OC)c2)cc(N2CCCC2=O)c1,7.69%,9.03%,6.42%
CC1CCN(C(=O)[C@H](Cc2c[nH]c3ccccc23)NS(=O)(=O)c2ccc(Cl)cc2)CC1,1.32%,2.42%,13.7%
O=C(NCCCCN1CCC(c2ccc(-c3ccco3)cc2)CC1)c1ccc(NC(=O)c2ccc(Cl)cc2)cc1,2.25%,2.49%,-0.22%
CCNC(=O)Nc1cccc(-c2cccc(-c3nc4cccc(C)c4[nH]3)c2)c1,4.32%,2.2%,3.06%
Fc1ccc2[nH]c(-c3cccc(-c4ccc(CNCC5CCCO5)cc4)c3)nc2c1 (centres undefined),1.13%,-3.6%,-1.42%
Oc1c(Cl)cc(Nc2nccc(Nc3ccc(Oc4ccccc4)cc3)n2)cc1Cl,4.19%,4.44%,1.16%
NCCCNc1ccnc2cc(Cl)ccc12,-0.29%,1.55%,10.7%
CCCCCCn1c(Sc2ccc(C#N)c([N+](=O)[O-])c2)nnc1-c1ccc(OC)cc1,5.67%,5.13%,-3.74%
CS(=O)(=O)c1ccccc1CNC(=O)c1cccc(-c2ccc(-c3nc4cc(C(F)(F)F)ccc4[nH]3)cc2)c1,2.38%,1.77%,0.15%
CCOc1cc(C2C(C(=O)OC(C)C)=C(C)NC3=C2C(=O)CC(c2ccc(Cl)cc2)C3)ccc1OC(C)=O (centres undefined),6.58%,6.64%,6.55%
O=[N+]([O-])c1ccccc1/C=N/Nc1ccnc2cc(Cl)ccc12,4.36%,4.22%,3.41%
CCC1(CC)C(=O)N=C(N2CCCCC2)N(C)C1=O,19%,14.2%,5.99%
CN(C(=O)c1ccc(Br)cc1)c1ccccc1[N+](=O)[O-],-1.57%,-1.07%,-2.57%
Cc1cccc2nc(-c3cccc(-c4ccc(NC(=O)c5cnn6cccnc56)cc4)c3)[nH]c12,11.4%,9.77%,7.27%
CN(C)c1nc2cc(-n3cnc4cc(-c5ccc(Cl)cc5)sc4c3=O)ccc2n1CCCN1CCCC1,12%,13.9%,6.91%
O=C(Nc1ccon1)c1cc(-c2cccnc2)nc2ccc(Br)cc12,2.83%,5.32%,0.72%
O=C(Nc1cc(=O)[nH]c2nc(-c3ccccc3)nn12)C1CCCCC1,2.3%,2.44%,3.26%
Fc1ccc(Nc2ccnc3cc(-c4cccc(CNCCN5CCOCC5)c4)ccc23)c(Cl)c1,2.04%,2.83%,2.84%

SMILES,inhibition [1],inhibition [2],inhibition [3]
COc1ccc(CCN2CCC(CN(C)Cc3cnn(-c4ccccc4)c3)CC2)cc1,4.24%,6.13%,7.63%
CN(C)CCCNc1ncnc2c1[nH]c1ccc(F)cc12,7.06%,7.08%,7.71%
O=C(Nc1cccc(-c2ccc(-c3nc4cc(F)ccc4[nH]3)cc2)c1)c1cccnc1,7.59%,7.21%,6.47%
Fc1cccc(COc2ccc(Nc3ncnc4ccc(C#C[C@H]5CCCN5)cc34)cc2Cl)c1,1.39%,1.5%,2.2%
COc1ccc(-c2nnc(Sc3ccc(C#N)c([N+](=O)[O-])c3)n2CC(C)C)cc1,0.96%,3.46%,1.92%
CN1CCN(CCCNCc2ccccc2-c2cccc(CNCc3ccc4c(c3)OCO4)c2)CC1,-1.31%,-0.45%,2.45%
COc1ccccc1C1CCN(C2CCC(NC(=O)/C=C/c3cc(C(F)(F)F)ccc3F)CC2)CC1 (centres undefined),2.98%,2.36%,3.14%
COc1ccc2nccc([C@H](O)CN3CCC(NCc4nc5cccc(F)c5[nH]4)CC3)c2c1,3.63%,1.1%,2.36%
Cc1cc(C)n(-c2nc(Nc3cccc(C(F)(F)F)c3)nc(-n3nc(C)cc3C)n2)n1,-2.75%,-3.09%,-1.11%
CCC[C@@H]([C@@H](CC1CCCCC1)C(=O)N[C@H](C(=O)Nc1nccs1)C(C)(C)SCCNC(=O)OCC)N(O)C=O,3.35%,4.46%,4.28%
CCc1c[nH]c2c(N3CCCC3=O)cc(C(=O)N[C@@H](Cc3ccccc3)[C@H](O)CNC(C)(C)c3cccc(C(F)(F)F)c3)cc12,-1.29%,-2.43%,-0.27%
Oc1cccc(Nc2nc(NCc3ccccc3)c3ccccc3n2)c1,22.9%,19.9%,11.8%
Cn1cnnc1Sc1ccc(CN2CCOc3ccc(C4=CCCCC4)cc3C2)o1,0.65%,1.97%,1%
COc1cc(CN2CCC(C(=O)Nc3ccc(-c4cccc(C)c4)cc3)CC2)ccc1O,8.11%,7.03%,4.91%
COc1ccc2nccc([C@@H](O)CN3CCC(NCCOc4ccc(F)cc4F)CC3)c2c1,7.55%,6.58%,-1.61%
CN(C)c1ccc(CN2CCCCC(NC(=O)c3cc(-c4ccccc4F)cs3)C2)cc1 (centres undefined),-0.57%,-0.62%,-7.76%
O=C(Cc1ccccc1)NC(CCN1CCC(N(C2CC2)S(=O)(=O)c2cccc(C(F)(F)F)c2)CC1)c1ccc(Cl)c(Cl)c1 (centres undefined),5.55%,3.86%,3.73%
CC(=O)Nc1cccc(Nc2c3ccccc3nc3ccccc23)c1,1.69%,3.82%,0.54%
Cc1cc(N[C@@H](CC(C)C)C(=O)NCCc2ccccc2)nc(NCCc2cccs2)n1,5%,7.09%,5.46%
Cc1cccc2nc(-c3ccc(-c4ccc(CN5CCN(c6ccncc6)CC5)cc4)cc3)[nH]c12,33.3%,29.1%,13.4%
CCOc1ccccc1NC(=O)Nc1ccc2c(c1)CCN(C1CCC1)CC2,9.64%,6.1%,10.2%
COc1ccc(CCNCc2cc3c(C(C)(C)C)nn(-c4ccc(Cl)cc4)c3[nH]c2=O)cc1OC,-2.79%,-2.78%,-5.42%
Cc1n[nH]c(C)c1C1CCN(CC2CCC(NC(=O)/C=C/c3ccc(Cl)c(Cl)c3)CC2)CC1 (centres undefined),4.43%,4.25%,5.93%
